# PubChem BioAssay (NCI)
# The panel holds about 83,000 compounds, 20% with a hit somewhere; the sample as a whole holds those more often.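 Plates (96-well) were seeded with cells, treated with compound at one concentration, and incubated for 48 hours before percent growth was determined.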 A number with no mark means an inactive call. Calls of active or inactive are those of the source. Rule for the calls: active = growth percent below 10; inactive = the rest.
# Key:
# Experiment in all cases: NCI-60 one-dose screen, 48 h (100 = growth as untreated, 0 = no growth, -100 = all killed)
# Conditions in all cases: 10 µM unless noted
# HCT-15 colon = tested on: HCT-15 colon
# HT29 colon = tested on: HT29 colon
# SNB-75 CNS = tested on: SNB-75 CNS
# SNB-19 CNS = tested on: SNB-19 CNS
# U251 CNS = tested on: U251 CNS
# PC-3 prostate = tested on: PC-3 prostate
# SK-MEL-5 melanoma = tested on: SK-MEL-5 melanoma
# UACC-62 melanoma = tested on: UACC-62 melanoma
# LOX IMVI melanoma = tested on: LOX IMVI melanoma
# SK-MEL-28 melanoma = tested on: SK-MEL-28 melanoma
# SK-MEL-2 melanoma = tested on: SK-MEL-2 melanoma
# EKVX NSCLC = tested on: EKVX NSCLC
# SN12C renal = tested on: SN12C renal
# UO-31 renal = tested on: UO-31 renal
# TK-10 renal = tested on: TK-10 renal
# ACHN renal = tested on: ACHN renal
# CAKI-1 renal = tested on: CAKI-1 renal
# A498 renal = tested on: A498 renal
# CCRF-CEM leukemia = tested on: CCRF-CEM leukemia
# MOLT-4 leukemia = tested on: MOLT-4 leukemia
SMILES,growth (HCT-15 colon),growth (HT29 colon),growth (SNB-75 CNS),growth (SNB-19 CNS),growth (U251 CNS),growth (PC-3 prostate),growth (SK-MEL-5 melanoma),growth (UACC-62 melanoma),growth (LOX IMVI melanoma),growth (SK-MEL-28 melanoma),growth (SK-MEL-2 melanoma),growth (EKVX NSCLC),growth (SN12C renal),growth (UO-31 renal),growth (TK-10 renal),growth (ACHN renal),growth (CAKI-1 renal),growth (A498 renal),growth (CCRF-CEM leukemia),growth (MOLT-4 leukemia)
Cc1[nH]c(C(=O)Nc2nc3ccc(NC(=O)CCN)cc3s2)c(Cl)c1Cl,83.2%,88.9%,81.6%,78.6%,47.1%,65.5%,83.8%,44.4%,19.7%,97.8%,96.4%,76.3%,65.4%,80.4%,113%,43.2%,31.5%,65.3%,15.3%,12.9%
CCNC(=O)Nc1ncccc1OCc1ccc(F)cc1,99.7%,95.5%,102%,102%,96.8%,103%,101%,94.6%,94.6%,113%,99.8%,102%,107%,93.7%,92.8%,108%,90.1%,88.3%,101%,98%
COc1cc2c(cc1OCCCOC1=C=C=C(c3ccc4c(c3)c3cc(-c5ccc(OCCCOc6cc7c(cc6OC)C(=O)N6CCC[C@H]6C=N7)cc5)ccc3n4S(=O)(=O)c3ccc(C)cc3)C=C1)N=C[C@@H]1CCCN1C2=O,69.4%,37.7%,4.32% (active),61.6%,-29.8% (active),42.7%,39%,-14.1% (active),-14.5% (active),64.8%,-20.6% (active),94.5%,-17.2% (active),39.1%,221%,7.74% (active),-19.8% (active),76.9%,40.3%,-11.6% (active)
Nc1ncc(-c2ccc3ncnc(N4CCc5ccc(Cl)cc54)c3c2)cc1C(F)(F)F,14.9%,9.27% (active),-23.4% (active),32.7%,28.4%,15.4%,22.6%,10.5%,11.7%,28.7%,14.1%,6.87% (active),20.6%,-12% (active),-3.58% (active),11%,-9.77% (active),-62.5% (active),21.6%,7.2% (active)
C#CCOCC1CN(C)C(=O)O1 (stereo not given),98.1%,99.5%,98.5%,107%,103%,109%,114%,112%,105%,110%,116%,115%,103%,97.1%,110%,105%,104%,107%,98.9%,89.6%
Nc1n[nH]c2cccc(C#Cc3cccc(NC(=O)c4ccc(N5CCOCC5)c(C(F)(F)F)c4)c3)c12,8.44% (active),3.29% (active),-25.6% (active),26.1%,16.6%,1.76% (active),23.4%,-5.9% (active),-96.9% (active),8.55% (active),-7.56% (active),18.4%,9.03% (active),-31.7% (active),16.5%,-0.609% (active),9.52% (active),-34.3% (active),10.5%,7.67% (active)
O=C(N=Nc1c(O)[nH]c2ccccc12)Nc1ccccc1Cl,68.1%,101%,82%,91.1%,92.2%,92.5%,87.6%,78.8%,96.5%,105%,102%,86.6%,86.4%,68.1%,107%,99%,80.5%,96.5%,91.9%,93.3%
Clc1nccc2c(-c3csc(-c4c[nH]c5ccc(Br)cc45)n3)c[nH]c12,-49.4% (active),5.95% (active),21%,44.6%,-2.09% (active),19.9%,47.2%,17%,-31.9% (active),-8.62% (active),48.7%,42.5%,54%,9.83% (active),28.6%,6.55% (active),32.9%,-1.69% (active),20.1%,22%
N#CC(Cc1cccc2ccccc12)c1cc2ccccc2[nH]1 (stereo not given),88%,95.7%,88.3%,98.2%,92.3%,74.8%,95.6%,70%,90.9%,102%,113%,94.1%,90.2%,51.9%,108%,95.2%,73.7%,112%,-47% (active),78.2%
N=C(N)c1ccc(-c2ccc(-c3ccc(Cl)c(Cl)c3)s2)cc1,-62.5% (active),6.02% (active),103%,-23.8% (active),-65.9% (active),-24.1% (active),94.8%,88.6%,-71.3% (active),107%,107%,72.4%,14.3%,54%,109%,-62.7% (active),-69% (active),86.7%,1.96% (active),-14.9% (active)
Cc1ccc(S(=O)(=O)OC[C@@]2(C)CC[C@]3(C)CC[C@]4(C)C(=CC[C@@H]5[C@@]6(C)CCCNC(C)(C)[C@@H]6CC[C@]54C)[C@@H]3C2)cc1,-89.7% (active),-88.2% (active),-57.1% (active),-16.7% (active),-89.6% (active),-10.3% (active),40.1%,-69.2% (active),-99.5% (active),55.6%,-59% (active),9.58% (active),-88.3% (active),-2.29% (active),-61.1% (active),-100% (active),-92.4% (active),86.8%,-28.6% (active),-42.1% (active)
N#C/C(=N\Nc1ccc(Cl)cc1)C(=O)Nc1cc(-c2ccccc2)nn1-c1ccccc1,9.38% (active),34.1%,62.1%,30.4%,23.1%,6.71% (active),-31% (active),3.27% (active),73.5%,38.6%,10.5%,24.4%,0.137% (active),47.1%,28.6%,33.9%,21.5%,3.5% (active),15.3%,26.1%
COc1ccccc1/C=C1\COc2ccc(O)c(O)c2C1=O,-13.3% (active),57.5%,11.6%,43.7%,15.3%,33.1%,41.6%,14.8%,-30.1% (active),47.9%,58.5%,71.6%,-11% (active),-68.6% (active),35.2%,1.49% (active),31.9%,109%,2.74% (active),-1.1% (active)
O=C1/C(=C/c2ccc(-c3ccccc3C(F)(F)F)o2)SC(=S)N1CCc1ccc(O)cc1,29.6%,14.8%,29.2%,87.8%,44.1%,48.6%,84.4%,47%,41.4%,69.5%,70.1%,75.3%,66.6%,40.1%,83.1%,66.3%,33.8%,79.1%,11.9%,17.5%
